{"source": "PubChem BioAssay (NCATS)", "key": {"CRL-7250": {"tested_on": "CRL-7250", "test": "Cytotoxic Profiling of Annotated Libraries Using Quantitative High-Throughput Screening (AID 1296008); also: potency is read from the fitted curve at half-maximal effect", "settings": "Five cell lines viability, CellTiter-Glo ATP luminescence, 48-72 h; max response: active compounds read low", "method_in_brief": "(§1)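 Cells exposed to compounds for 48 or 72 hr at 37 degrees Celsius. Viability read as ATP-coupled luminescence with CellTiter-Glo after 10 min at room temperature.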"}, "HaCat [1]": {"tested_on": "HaCat", "test": "Cytotoxic Profiling of Annotated Libraries Using Quantitative High-Throughput Screening (AID 1296008)", "settings": "Five cell lines viability, CellTiter-Glo ATP luminescence, 48-72 h; max response: active compounds read low", "method_in_brief": "as §1"}, "KB-3-1": {"tested_on": "KB-3-1", "test": "Cytotoxic Profiling of Annotated Libraries Using Quantitative High-Throughput Screening (AID 1296008)", "settings": "Five cell lines viability, CellTiter-Glo ATP luminescence, 48-72 h; max response: active compounds read low", "method_in_brief": "as §1"}, "NIH3T3": {"tested_on": "NIH3T3", "test": "Cytotoxic Profiling of Annotated Libraries Using Quantitative High-Throughput Screening (AID 1296008)", "settings": "Five cell lines viability, CellTiter-Glo ATP luminescence, 48-72 h; max response: active compounds read low", "method_in_brief": "as §1"}, "HACAT [2]": {"tested_on": "HACAT", "test": "qHTS assay to identify novel small-molecules to repurpose for Merkel cell carcinoma treatment (AID 1296009)", "settings": "MCC and control cell lines, CellTiter-Glo viability, 72 h; at 44.8 µM (top of the series) unless noted", "method_in_brief": "(§2)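 Cells were treated for 72 hr at 37 degree celsius with compounds in 8- or 11-point dose response. Viability was read by CellTiter-Glo luminescence, normalized to no-cell (cytotoxicity) and DMSO controls.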"}, "MCC-13": {"tested_on": "MCC-13", "test": "qHTS assay to identify novel small-molecules to repurpose for Merkel cell carcinoma treatment (AID 1296009)", "settings": "MCC and control cell lines, CellTiter-Glo viability, 72 h; series mostly up to 46 µM", "method_in_brief": "as §2"}, "MCC-26": {"tested_on": "MCC-26", "test": "qHTS assay to identify novel small-molecules to repurpose for Merkel cell carcinoma treatment (AID 1296009)", "settings": "MCC and control cell lines, CellTiter-Glo viability, 72 h; series mostly up to 46 µM", "method_in_brief": "as §2"}, "W2": {"tested_on": "W2", "test": "qHTS profiling for inhibitors of Plasmodium falciparum proliferation (AID 504749)", "settings": "P. falciparum in erythrocytes, SYBR Green DNA, 72 h; series mostly up to 28.7 µM", "method_in_brief": "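P. falciparum-infected erythrocytes (0.3% parasitemia, 2.5% hematocrit) incubated with compound 72 h at 37 C, 5% CO2. Parasite DNA detected by SYBR Green after lysis, overnight at room temperature; normalised to 0.29 uM artemisinin and DMSO.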"}, "HEK293": {"tested_on": "HEK293", "test": "Cytotoxic Profiling of Annotated Libraries Using Quantitative High-Throughput Screening (AID 1296008)", "settings": "Five cell lines viability, CellTiter-Glo ATP luminescence, 48-72 h; max response: active compounds read low", "method_in_brief": "as §1"}, "HEK293T": {"tested_on": "HEK293T", "test": "qHTS assay to identify novel small-molecules to repurpose for Merkel cell carcinoma treatment (AID 1296009)", "settings": "MCC and control cell lines, CellTiter-Glo viability, 72 h; at 44.8 µM (top of the series) unless noted", "method_in_brief": "as §2"}}, "note": "Several values for one entry are separate records, joined by “and”; a condition that tells them apart may be missing. Equal values may be shown once. Records with an inconclusive call do not appear. Entries that show only a call come without a potency. Values without a mark were called inactive. Activity calls are given as the source filed them. Calls follow the shape of the dose curve; as a rule, active = well fitted inhibition curve with a large enough effect; inconclusive = small, poorly fitted or top-dose-only effect; inactive = flat fitted curve, though single readings scatter. Also: nearly all actives have a fitted effect of over 60% in size."}
{"smiles": "CN(C)C(=O)[C@H](O)[C@H](Cc1ccccc1)NC(=O)c1cc2cc(Cl)ccc2[nH]1", "values": [{"measurement": "outcome", "setting": "CRL-7250", "result": "inactive"}, {"measurement": "max response", "setting": "HaCat [1]", "result": -6.71, "unit": "%"}, {"measurement": "outcome", "setting": "HaCat [1]", "result": "inactive"}, {"measurement": "max response", "setting": "KB-3-1", "result": -0.73, "unit": "%"}, {"measurement": "outcome", "setting": "KB-3-1", "result": "inactive"}, {"measurement": "max response", "setting": "NIH3T3", "result": -4.58, "unit": "%"}, {"measurement": "outcome", "setting": "NIH3T3", "result": "inactive"}, {"measurement": "outcome", "setting": "HACAT [2]", "result": "inactive"}, {"measurement": "Potency", "setting": "MCC-13", "result": "inactive"}]}
{"smiles": "NCCCCNCCCN", "values": [{"measurement": "max response", "setting": "CRL-7250", "result": -45.5, "unit": "%"}, {"measurement": "outcome", "setting": "HaCat [1]", "result": "inactive"}, {"measurement": "outcome", "setting": "HACAT [2]", "result": "inactive"}, {"measurement": "Potency", "setting": "MCC-13", "result": "inactive"}, {"measurement": "Potency", "setting": "MCC-26", "result": "inactive"}]}
{"smiles": "CCCCC(CC)COC(=O)C(C#N)=C(c1ccccc1)c1ccccc1", "note": "(centres undefined)", "values": [{"measurement": "Potency", "setting": "W2", "result": "6.75 µM (active)"}, {"measurement": "Potency", "setting": "HEK293", "result": "18.8 µM (active)"}, {"measurement": "max response", "setting": "HaCat [1]", "result": -0.998, "unit": "%"}, {"measurement": "outcome", "setting": "HaCat [1]", "result": "inactive"}, {"measurement": "max response", "setting": "NIH3T3", "result": -1.9, "unit": "%"}, {"measurement": "outcome", "setting": "NIH3T3", "result": "inactive"}, {"measurement": "outcome", "setting": "HACAT [2]", "result": "inactive"}, {"measurement": "Potency", "setting": "MCC-13", "result": "inactive"}]}
{"smiles": "COc1c(O)cc2c(c1O)[C@@H]1O[C@H](CO)[C@@H](O)[C@H](O)[C@H]1OC2=O", "values": [{"measurement": "outcome", "setting": "CRL-7250", "result": "inactive"}, {"measurement": "outcome", "setting": "HEK293", "result": "inactive"}, {"measurement": "max response", "setting": "HaCat [1]", "result": "-11.1% and -23.6%"}, {"measurement": "max response", "setting": "NIH3T3", "result": "-9.83% and 0.115%"}, {"measurement": "outcome", "setting": "HEK293T", "result": "inactive"}, {"measurement": "Potency", "setting": "MCC-13", "result": "inactive"}, {"measurement": "Potency", "setting": "MCC-26", "result": "inactive"}]}
